# Bioassay records deposited in PubChem by The Scripps Research Institute Molecular Screening Center.
# TEAD-YAP inh: TEAD-YAP interaction inhibition, primary screen, TEAD-YAP interaction inhibitor project, luminescence, HEK-TIYL cells; actives 1.4% (n = 640,000); TEAD-Gal4/YAP UAS-luciferase luminescence; inhibition, % at 9.12 µM; in the data active means inhibition above about 32%
# GPR151 ag: activators of human GPR151, primary screen, cell-based, PathHunter beta-arrestin, luminescence; PathHunter beta-arrestin GPR151 cells; activation, % at 11.2 µM; actives 1% (n = 650,000); in the data active means activation above about 4.9%
# FBW7 act: FBW7 E3 ligase activators, primary screen, biochemical, AlphaScreen, human; normalized activity (activation), % at 26.1 µM; actives 0.13% (n = 650,000); AlphaScreen FBW7–phospho-cyclin E peptide binding, activator screen; F-box/WD repeat-containing protein 7 (Homo sapiens), Q969H0; in the data active means normalized activity above about 1.9%;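 further: purified mutant Fbw7 with reduced substrate affinity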
# MITF inh: MITF inhibitors, primary screen, biochemical, AlphaScreen, human | Microphthalmia-associated transcription factor (Homo sapiens), O75030 | AlphaScreen MITF homodimerization, bead proximity signal | inhibition, % at 2.6 µM | actives 0.91% (n = 650,000); in the data active means inhibition above about 50%
# Target sequence (O75030 whole entry, looked up): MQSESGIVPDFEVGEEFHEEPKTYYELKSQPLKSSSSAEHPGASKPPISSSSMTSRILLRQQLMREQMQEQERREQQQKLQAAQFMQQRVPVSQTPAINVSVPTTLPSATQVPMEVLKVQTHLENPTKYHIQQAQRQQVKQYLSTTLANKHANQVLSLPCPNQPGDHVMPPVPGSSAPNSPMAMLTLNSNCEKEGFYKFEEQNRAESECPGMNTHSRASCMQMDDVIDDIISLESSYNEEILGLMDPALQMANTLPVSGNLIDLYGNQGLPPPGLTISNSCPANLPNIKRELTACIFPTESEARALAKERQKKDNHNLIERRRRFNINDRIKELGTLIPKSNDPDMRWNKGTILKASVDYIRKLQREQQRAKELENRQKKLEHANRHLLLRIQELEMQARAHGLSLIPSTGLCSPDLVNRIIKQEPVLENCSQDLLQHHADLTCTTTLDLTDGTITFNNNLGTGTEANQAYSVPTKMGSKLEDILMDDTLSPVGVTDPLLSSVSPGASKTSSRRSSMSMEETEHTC
# GPR151 conf act: GPR151 activators, triplicate retest, confirmation, cell-based, PathHunter beta-arrestin, luminescence; AID 1508609, 2020; 6,700 tested, under 10 active; GPR151 PathHunter beta-arrestin cells, 90 min; % of EA-reagent control over plate median; activation, % at 11.2 µM; shares compounds with GPR151 ag;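 active means mean percent activation across replicates above the confirmation screen cutoff of 4.91%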
# GPR119 ag: GPR119 activators in beta-arrestin cells, counter-screen for GPR151 activator project, cell-based, PathHunter beta-arrestin, luminescence, triplicate. shares compounds with GPR151 ag. 90 min; 0 = compound-well median, 100 = enzyme-acceptor control. activation, % at 11.2 µM. actives 0.3% (n = 6,700). AID 1508611, 2020;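 active means mean percent activation in the counterscreen above 29.09%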;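 further: counterscreen on off-target GPR119 to flag nonselective hits from the GPR151 activator screen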
# Numbers stand for hits; i = inactive; nt = no result shown; ! = not active in a repeat. The list is not random: actives were taken first. Their share in the collection is about 3.5%.
SMILES,TEAD-YAP inh,GPR151 ag,FBW7 act,MITF inh,GPR151 conf act,GPR119 ag
COCc1cc(C)nc(SCC(=O)O)c1C#N,i,5.9,i,i,i,i
CCc1ccccc1NC(=O)CCCC(=O)OCC(=O)c1ccc([N+](=O)[O-])cc1,i,5.5,i,i,i,i
CCCOc1ccc(/C=C2/C(=O)ON=C2C)cc1OCC,i,i,i,i,nt,nt
CC(=O)Nc1sc(Cc2ccc3c(c2)OCO3)c(C)c1C(N)=O,i,i,i,i,nt,nt
COc1ccc(-c2noc(CNC(=O)C(Cl)(Cl)Cl)n2)cc1,i,8.0,i,i,i,i
CCc1nc(N)c(C#N)c(-c2ccc([N+](=O)[O-])cc2)c1C,i,5.3,i,i,i,i
CCOC(=O)c1c(NC(N)=O)sc2c1CCCC2,i,i,i,i,nt,nt
COCCCn1nnnc1SCC(=O)Nc1cccc(C)c1C,i,i,i,i,nt,nt
COc1ccc(NC(=O)C(=O)NC2CCCCCC2)c(OC)c1,i,5.3,i,i,i,i
Cc1ccccc1OCC(=O)Nc1ccc(C(=O)O)cc1NC(=O)COc1ccccc1C,i,i,i,i,nt,nt
Cc1nnc(N(CC2CCCO2)C(=O)c2ccno2)s1 (stereo not given),i,i,i,i,nt,nt
O=C(NCCc1ccc(F)cc1)c1ccc([N+](=O)[O-])cc1Cl,i,11,i,i,i,i
C=CC(=O)Oc1ccc(N2Cc3ccccc3C2=O)cc1,i,i,i,i,nt,nt
CCc1ccc2c(c1)/C(=C/C(=O)c1cccs1)C(=O)N2,i,16.8,i,i,i,i
CCOc1ccc(N2CSC3=C(C#N)C(c4cccs4)CC(=O)N3C2)cc1 (stereo not given),i,i,i,i,nt,nt
O=C(CSc1nc(N2CCCCC2)nc(N2CCCCC2)n1)Nc1ccc(F)cc1,i,9.8,i,i,i,i
CCCN(CCO)Cc1ccc(NC(C)=O)cc1,i,i,i,i,nt,nt
Cc1ccc(N2CCN(C(=O)Nc3ccccc3)CC2)nn1,i,i,i,i,nt,nt
Cc1ccc(N(Cc2ccc(C(=O)NC(C)c3ccccc3)cc2)S(C)(=O)=O)cc1C (stereo not given),i,5.5,i,i,i,i
COCCCNC(=O)c1cccnc1SCc1ccccc1Cl,i,5.5,i,i,i,i
N#Cc1ccccc1NC(=O)c1ccc([N+](=O)[O-])o1,i,i,i,i,nt,nt
O=C1CC(=O)Nc2cc(S(=O)(=O)NCC3COc4ccccc4O3)ccc2N1 (stereo not given),i,5.0,i,i,i,i
O=[N+]([O-])c1ccc(Oc2ccc(S(=O)(=O)Nc3ccc(F)cc3)cc2)cc1,35.5,7.5,i,i,i,i
COCCN1CCC(CN(C)Cc2c(C(=O)N3CCCCC3)nc3sccn23)CC1,i,i,i,i,nt,nt
CC(=O)c1ccc(OC(=O)c2cccc(Br)c2)cc1,i,17,i,i,i,i
SMILES,TEAD-YAP inh,GPR151 ag,FBW7 act,MITF inh,GPR151 conf act,GPR119 ag
N#Cc1ccc2ccn(CC(=O)NCCc3ccccc3)c2c1,i,i,i,i,nt,nt
COc1ccc(C2=NN(CN3C(=O)C(=O)c4ccccc43)C(c3ccccc3Cl)C2)cc1 (stereo not given),i,i,i,i,nt,nt
Clc1ccc(-c2ncc(CN3CCCC(N4CCOCC4)C3)cn2)cc1 (stereo not given),i,i,i,i,nt,nt
CCOC(=O)CC1(C)Nc2cccc([N+](=O)[O-])c2N1 (stereo not given),i,i,i,i,nt,nt
OCCN1CCN(Cn2nc(-c3ccc(F)cc3)n(-c3ccccc3)c2=S)CC1,i,i,i,i,nt,nt
O=C(O)c1cccc([N+](=O)[O-])c1C(=O)Nc1cccc(Cl)c1Cl,i,7.6,i,i,i,i
COC(=O)c1ccc(NC(=O)CSc2nnc3[nH]c(=O)ccn23)cc1,i,6.3,i,i,i,i
O=C(COC(=O)c1cc(S(=O)(=O)N2CCOCC2)ccc1F)Nc1cccc(F)c1,i,6.5,i,i,i,i
OCCNc1nc(N2CCC(N3CCOCC3)CC2)nc2c1ncn2C1CCCCC1,i,i,i,i,nt,nt
O=C1N[C@@H](Cc2ccc(Cl)cc2)C(=O)N2CCN(Cc3ccccc3)C[C@H]12,i,i,i,i,nt,nt
COc1ccc2ccccc2c1/C=C(\C#N)c1ccccn1,i,5.2,i,i,i,i
Cc1cc(OCC(=O)Nc2ccc(C#N)cc2)ccc1Br,i,i,i,i,nt,nt
Cn1ccc2cc(-c3cc(NCCCN4CCCC4=O)ncn3)ccc21,i,11.4,i,i,i,i
Cc1cccc(C(=O)O/N=C(\N)c2ccc([N+](=O)[O-])cc2)c1,i,5.6,i,i,i,i
CCN(CC(=O)Nc1ccc(NC(C)=O)cc1)S(=O)(=O)/C=C/c1ccccc1,i,7.4,i,i,i,i
CCOC(=O)c1cc(-c2c[nH]c3ccccc23)no1,i,i,i,i,nt,nt
O=C(NC1(C(F)(F)F)NC(=O)N(c2ccc(F)cc2)C1=O)c1ccncc1 (stereo not given),i,12.8,i,i,i,i
CCc1c(C)nc2cc(-c3ccc(OC)c(OC)c3)nn2c1NCCCn1ccnc1,i,6.3,i,i,i,i
COc1ccc(N=C2SC(CC(=O)Nc3ccc(OC)cc3OC)C(=O)N2C)cc1 (stereo not given),i,6.6,i,i,i,i
CCc1ccc2oc(-c3cccc(NC(=O)c4ccccc4F)c3)nc2c1,i,i,i,i,nt,nt
CCOc1ccc(NC(=O)CN2N=NC3C(=O)N(c4ccc(Cl)cc4)C(=O)C32)cc1 (stereo not given),i,5.7,i,i,i,i
O=C(O)/C=C/C(=O)N(Cc1ccccc1)Cc1ccccc1,i,5.3,i,i,i,i
O=C(O)CCC(=O)c1ccc(Cc2ccccc2)cc1,i,5.3,i,i,i,i
Cc1ccccc1Nc1nc2nonc2nc1Nc1ccccc1C,i,i,i,i,nt,nt
Cc1cccnc1NC(=S)NC(=O)c1ccccc1Br,i,i,i,i,nt,nt
CC(C)N(CCNc1nc(NCCN2CCOCC2)nc2c1ncn2Cc1ccc(C(F)(F)F)cc1)C(C)C,i,6.4,i,i,i,i
COc1ccc(N2CCN(Cc3ccc(OC)cc3OC)CC2)cc1,i,i,i,i,nt,nt
COC(=O)c1ccc(OCc2cccc(F)c2)c(OC)c1,i,5.9,i,i,i,i
CCN(c1ccccc1)S(=O)(=O)c1cc(C(=O)Nc2ccc(Br)cc2)ccc1F,i,i,i,i,nt,nt
